# Positions count from the first letter of the chain named.
# Tests used:
# Experiment in all cases: PBM; 200 nM protein, PBS
# Conditions in all cases: dsDNA, one strand shown
# VENTX [1] = biological target: T1, VENTX (Homo sapiens, UniProt O95231 78-163, R121Q)
# T1 sequence: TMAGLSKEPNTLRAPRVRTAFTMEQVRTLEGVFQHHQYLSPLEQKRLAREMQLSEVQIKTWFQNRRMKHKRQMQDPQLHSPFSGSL
# VENTX [2] = biological target: T2, VENTX (Homo sapiens, UniProt O95231 78-163)
# T2 sequence: T1 sequence with Q44R
# ALX4 [3] = biological target: ALX4 (Homo sapiens, UniProt Q9H161 200-286)
# Chain of ALX4 (Homo sapiens, UniProt Q9H161 200-286) (Q9H161 200-286): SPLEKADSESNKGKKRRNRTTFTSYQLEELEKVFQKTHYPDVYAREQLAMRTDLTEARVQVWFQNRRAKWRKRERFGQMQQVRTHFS
# VENTX [4] = biological target: T3, VENTX (Homo sapiens, UniProt O95231 78-163, Y115F)
# T3 sequence: T1 sequence with Y38F, Q44R
# ALX4 [5] = biological target: ALX4 (Homo sapiens, UniProt Q9H161 200-286, Q225E)
# Chain of ALX4 (Homo sapiens, UniProt Q9H161 200-286, Q225E) (Q9H161 200-286 Q225E): as the sequence (Q9H161 200-286) above, with Q26E counted along it
# HOXA2 [6] = biological target: HOXA2 (Homo sapiens, UniProt O43364 129-215, R185T)
# Chain of HOXA2 (Homo sapiens, UniProt O43364 129-215, R185T) (O43364 129-215 R185T): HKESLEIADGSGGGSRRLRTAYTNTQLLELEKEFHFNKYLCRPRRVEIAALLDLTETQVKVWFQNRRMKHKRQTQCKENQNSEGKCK
# ALX3 [7] = biological target: ALX3 (Homo sapiens, UniProt O95076 139-225, N203Q)
# Chain of ALX3 (Homo sapiens, UniProt O95076 139-225, N203Q) (O95076 139-225 N203Q): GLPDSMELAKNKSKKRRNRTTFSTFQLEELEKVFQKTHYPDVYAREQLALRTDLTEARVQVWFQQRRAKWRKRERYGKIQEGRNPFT
# HOXA2 [8] = biological target: HOXA2 (Homo sapiens, UniProt O43364 129-215, R185K)
# Chain of HOXA2 (Homo sapiens, UniProt O43364 129-215, R185K) (O43364 129-215 R185K): as the sequence (O43364 129-215 R185T) above, with T57K counted along it
# ALX3 [9] = biological target: ALX3 (Homo sapiens, UniProt O95076 139-225)
# Chain of ALX3 (Homo sapiens, UniProt O95076 139-225) (O95076 139-225): as the sequence (O95076 139-225 N203Q) above, with Q65N counted along it
# ALX3 [10] = biological target: ALX3 (Homo sapiens, UniProt O95076 139-225, L168Q)
# Chain of ALX3 (Homo sapiens, UniProt O95076 139-225, L168Q) (O95076 139-225 L168Q): as the sequence (O95076 139-225 N203Q) above, with L30Q, Q65N counted along it
# ALX3 [11] = biological target: ALX3 (Homo sapiens, UniProt O95076 139-225, L168V)
# Chain of ALX3 (Homo sapiens, UniProt O95076 139-225, L168V) (O95076 139-225 L168V): as the sequence (O95076 139-225 N203Q) above, with L30V, Q65N counted along it
# HOXA2 [12] = biological target: HOXA2 (Homo sapiens, UniProt O43364 129-215, Y150S)
# Chain of HOXA2 (Homo sapiens, UniProt O43364 129-215, Y150S) (O43364 129-215 Y150S): as the sequence (O43364 129-215 R185T) above, with Y22S, T57R counted along it
# ALX3 [13] = biological target: ALX3 (Homo sapiens, UniProt O95076 139-225, N203S)
# Chain of ALX3 (Homo sapiens, UniProt O95076 139-225, N203S) (O95076 139-225 N203S): as the sequence (O95076 139-225 N203Q) above, with Q65S counted along it
# HOXA2 [14] = biological target: HOXA2 (Homo sapiens, UniProt O43364 129-215)
# Chain of HOXA2 (Homo sapiens, UniProt O43364 129-215) (O43364 129-215): as the sequence (O43364 129-215 R185T) above, with T57R counted along it
# NKX2-6 [15] = biological target: T4, NKX2-6 (Homo sapiens, UniProt A6NCS4 118-204, R150C)
# T4 sequence: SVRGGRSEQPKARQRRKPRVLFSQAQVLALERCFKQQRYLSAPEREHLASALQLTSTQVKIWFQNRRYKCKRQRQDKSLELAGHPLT
# NKX2-6 [16] = biological target: T5, NKX2-6 (Homo sapiens, UniProt A6NCS4 118-204)
# T5 sequence: T4 sequence with C33R
# VAX1 [17] = biological target: VAX1 (Homo sapiens, UniProt Q5SQQ9 86-172)
# Chain of VAX1 (Homo sapiens, UniProt Q5SQQ9 86-172) (Q5SQQ9 86-172): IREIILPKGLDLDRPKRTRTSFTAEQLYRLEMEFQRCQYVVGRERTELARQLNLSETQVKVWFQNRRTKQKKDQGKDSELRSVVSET
# NKX2-6 [18] = biological target: T6, NKX2-6 (Homo sapiens, UniProt A6NCS4 118-204, F151L)
# T6 sequence: T4 sequence with C33R, F34L
# VAX1 [19] = biological target: VAX1 (Homo sapiens, UniProt Q5SQQ9 86-172, T142I)
# Chain of VAX1 (Homo sapiens, UniProt Q5SQQ9 86-172, T142I) (Q5SQQ9 86-172 T142I): as the sequence (Q5SQQ9 86-172) above, with T57I counted along it
# VAX1 [20] = biological target: VAX1 (Homo sapiens, UniProt Q5SQQ9 86-172, K157R)
# Chain of VAX1 (Homo sapiens, UniProt Q5SQQ9 86-172, K157R) (Q5SQQ9 86-172 K157R): as the sequence (Q5SQQ9 86-172) above, with K72R counted along it
# PRRX1 [21] = biological target: PRRX1 (Homo sapiens, UniProt P54821 80-166, F113S)
# Chain of PRRX1 (Homo sapiens, UniProt P54821 80-166, F113S) (P54821 80-166 F113S): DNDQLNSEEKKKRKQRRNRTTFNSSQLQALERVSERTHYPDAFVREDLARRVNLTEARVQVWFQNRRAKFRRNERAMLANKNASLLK
# PRRX1 [22] = biological target: PRRX1 (Homo sapiens, UniProt P54821 80-166)
# Chain of PRRX1 (Homo sapiens, UniProt P54821 80-166) (P54821 80-166): as the sequence (P54821 80-166 F113S) above, with S34F counted along it
# HOXA7 [23] = biological target: HOXA7 (Homo sapiens, UniProt P31268 116-202)
# Chain of HOXA7 (Homo sapiens, UniProt P31268 116-202) (P31268 116-202): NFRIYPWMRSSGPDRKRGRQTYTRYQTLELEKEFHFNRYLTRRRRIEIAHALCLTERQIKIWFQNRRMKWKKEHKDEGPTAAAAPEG
# MSX2 [24] = biological target: MSX2 (Homo sapiens, UniProt P35548 130-214, R199I)
# Chain of MSX2 (Homo sapiens, UniProt P35548 130-214, R199I) (P35548 130-214 R199I): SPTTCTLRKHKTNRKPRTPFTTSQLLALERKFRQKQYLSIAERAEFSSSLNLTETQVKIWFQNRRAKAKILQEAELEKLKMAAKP
# MSX2 [25] = biological target: MSX2 (Homo sapiens, UniProt P35548 130-214)
# Chain of MSX2 (Homo sapiens, UniProt P35548 130-214) (P35548 130-214): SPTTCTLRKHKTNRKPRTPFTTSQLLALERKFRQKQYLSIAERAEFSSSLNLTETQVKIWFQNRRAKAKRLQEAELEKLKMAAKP
# MSX2 [26] = biological target: MSX2 (Homo sapiens, UniProt P35548 130-214, F161Y)
# Chain of MSX2 (Homo sapiens, UniProt P35548 130-214, F161Y) (P35548 130-214 F161Y): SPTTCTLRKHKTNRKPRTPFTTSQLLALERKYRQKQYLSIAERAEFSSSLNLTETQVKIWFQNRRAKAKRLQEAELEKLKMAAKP
# HOXA7 [27] = biological target: HOXA7 (Homo sapiens, UniProt P31268 116-202, W177C)
# Chain of HOXA7 (Homo sapiens, UniProt P31268 116-202, W177C) (P31268 116-202 W177C): as the sequence (P31268 116-202) above, with W62C counted along it
# HOXC10 [28] = biological target: HOXC10 (Homo sapiens, UniProt Q9NYD6 254-340)
# Chain of HOXC10 (Homo sapiens, UniProt Q9NYD6 254-340) (Q9NYD6 254-340): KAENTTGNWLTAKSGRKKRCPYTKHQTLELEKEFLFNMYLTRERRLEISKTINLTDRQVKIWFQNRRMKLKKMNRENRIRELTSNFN
# HOXB6 [29] = biological target: HOXB6 (Homo sapiens, UniProt P17509 132-218, K202E)
# Chain of HOXB6 (Homo sapiens, UniProt P17509 132-218, K202E) (P17509 132-218 K202E): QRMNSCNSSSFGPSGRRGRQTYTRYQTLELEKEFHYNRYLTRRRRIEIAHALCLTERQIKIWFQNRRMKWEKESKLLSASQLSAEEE
# PITX2 = PITX2 (Homo sapiens, UniProt Q99697 72-157)
# HOXC10 [30] = biological target: HOXC10 (Homo sapiens, UniProt Q9NYD6 254-340, K271E)
# Chain of HOXC10 (Homo sapiens, UniProt Q9NYD6 254-340, K271E) (Q9NYD6 254-340 K271E): as the sequence (Q9NYD6 254-340) above, with K18E counted along it
# HOXB6 [31] = biological target: HOXB6 (Homo sapiens, UniProt P17509 132-218)
# Chain of HOXB6 (Homo sapiens, UniProt P17509 132-218) (P17509 132-218): as the sequence (P17509 132-218 K202E) above, with E71K counted along it
sequence,measurement,setting,value
CCCAGAGG,binding signal,VENTX [1],"7.95 upbm affinity estimate (log intensity, higher = more binding, comparable within an allelic series)"
same,binding signal,VENTX [2],"7.77 upbm affinity estimate (log intensity, higher = more binding, comparable within an allelic series)"
same,binding signal,ALX4 [3],"8.01 upbm affinity estimate (log intensity, higher = more binding, comparable within an allelic series)"
same,binding signal,VENTX [4],"7.81 upbm affinity estimate (log intensity, higher = more binding, comparable within an allelic series)"
same,binding signal,ALX4 [5],"8 upbm affinity estimate (log intensity, higher = more binding, comparable within an allelic series)"
same,binding signal,HOXA2 [6],"7.09 upbm affinity estimate (log intensity, higher = more binding, comparable within an allelic series)"
same,binding signal,ALX3 [7],"7.67 upbm affinity estimate (log intensity, higher = more binding, comparable within an allelic series)"
same,binding signal,HOXA2 [8],"10.2 upbm affinity estimate (log intensity, higher = more binding, comparable within an allelic series)"
same,binding signal,ALX3 [9],"7.71 upbm affinity estimate (log intensity, higher = more binding, comparable within an allelic series)"
same,binding signal,ALX3 [10],"7.65 upbm affinity estimate (log intensity, higher = more binding, comparable within an allelic series)"
same,binding signal,ALX3 [11],"7.63 upbm affinity estimate (log intensity, higher = more binding, comparable within an allelic series)"
same,binding signal,HOXA2 [12],"10.3 upbm affinity estimate (log intensity, higher = more binding, comparable within an allelic series)"
same,binding signal,ALX3 [13],"7.62 upbm affinity estimate (log intensity, higher = more binding, comparable within an allelic series)"
same,binding signal,HOXA2 [14],"7.15 upbm affinity estimate (log intensity, higher = more binding, comparable within an allelic series)"
ACCACGCC,binding signal,VENTX [1],"7.95 upbm affinity estimate (log intensity, higher = more binding, comparable within an allelic series)"
same,binding signal,VENTX [2],"8.09 upbm affinity estimate (log intensity, higher = more binding, comparable within an allelic series)"
same,binding signal,VENTX [4],"7.97 upbm affinity estimate (log intensity, higher = more binding, comparable within an allelic series)"
CGCCTGCC,binding signal,VENTX [1],"8.19 upbm affinity estimate (log intensity, higher = more binding, comparable within an allelic series)"
same,binding signal,VENTX [2],"8.35 upbm affinity estimate (log intensity, higher = more binding, comparable within an allelic series)"
same,binding signal,ALX4 [3],"7.81 upbm affinity estimate (log intensity, higher = more binding, comparable within an allelic series)"
same,binding signal,VENTX [4],"8.31 upbm affinity estimate (log intensity, higher = more binding, comparable within an allelic series)"
same,binding signal,ALX4 [5],"8.15 upbm affinity estimate (log intensity, higher = more binding, comparable within an allelic series)"
same,binding signal,NKX2-6 [15],"9.32 upbm affinity estimate (log intensity, higher = more binding, comparable within an allelic series)"
same,binding signal,ALX3 [7],"7.68 upbm affinity estimate (log intensity, higher = more binding, comparable within an allelic series)"
same,binding signal,NKX2-6 [16],"9.1 upbm affinity estimate (log intensity, higher = more binding, comparable within an allelic series)"
same,binding signal,ALX3 [9],"7.56 upbm affinity estimate (log intensity, higher = more binding, comparable within an allelic series)"
same,binding signal,VAX1 [17],"7.07 upbm affinity estimate (log intensity, higher = more binding, comparable within an allelic series)"
same,binding signal,ALX3 [10],"7.74 upbm affinity estimate (log intensity, higher = more binding, comparable within an allelic series)"
same,binding signal,NKX2-6 [18],"9.19 upbm affinity estimate (log intensity, higher = more binding, comparable within an allelic series)"
same,binding signal,ALX3 [11],"7.77 upbm affinity estimate (log intensity, higher = more binding, comparable within an allelic series)"
same,binding signal,VAX1 [19],"7.24 upbm affinity estimate (log intensity, higher = more binding, comparable within an allelic series)"
same,binding signal,ALX3 [13],"7.7 upbm affinity estimate (log intensity, higher = more binding, comparable within an allelic series)"
same,binding signal,VAX1 [20],"7.15 upbm affinity estimate (log intensity, higher = more binding, comparable within an allelic series)"
GCCAACCC,binding signal,VENTX [1],"8.11 upbm affinity estimate (log intensity, higher = more binding, comparable within an allelic series)"
same,binding signal,VENTX [2],"7.96 upbm affinity estimate (log intensity, higher = more binding, comparable within an allelic series)"
same,binding signal,PRRX1 [21],"9.36 upbm affinity estimate (log intensity, higher = more binding, comparable within an allelic series)"
same,binding signal,VENTX [4],"8.24 upbm affinity estimate (log intensity, higher = more binding, comparable within an allelic series)"
same,binding signal,PRRX1 [22],"9.21 upbm affinity estimate (log intensity, higher = more binding, comparable within an allelic series)"
CCAAATTA,binding signal,VENTX [1],"10.8 upbm affinity estimate (log intensity, higher = more binding, comparable within an allelic series)"
same,binding signal,VENTX [2],"11.4 upbm affinity estimate (log intensity, higher = more binding, comparable within an allelic series)"
same,binding signal,VENTX [4],"10.8 upbm affinity estimate (log intensity, higher = more binding, comparable within an allelic series)"
CGTCCAGC,binding signal,VENTX [1],"8.04 upbm affinity estimate (log intensity, higher = more binding, comparable within an allelic series)"
same,binding signal,VENTX [2],"7.65 upbm affinity estimate (log intensity, higher = more binding, comparable within an allelic series)"
same,binding signal,HOXA7 [23],"8.59 upbm affinity estimate (log intensity, higher = more binding, comparable within an allelic series)"
same,binding signal,VENTX [4],"7.81 upbm affinity estimate (log intensity, higher = more binding, comparable within an allelic series)"
same,binding signal,MSX2 [24],"9.63 upbm affinity estimate (log intensity, higher = more binding, comparable within an allelic series)"
same,binding signal,MSX2 [25],"9.6 upbm affinity estimate (log intensity, higher = more binding, comparable within an allelic series)"
same,binding signal,MSX2 [26],"9.74 upbm affinity estimate (log intensity, higher = more binding, comparable within an allelic series)"
same,binding signal,HOXA7 [27],"8.41 upbm affinity estimate (log intensity, higher = more binding, comparable within an allelic series)"
AATGTATC,binding signal,VENTX [1],"9.76 upbm affinity estimate (log intensity, higher = more binding, comparable within an allelic series)"
same,binding signal,VENTX [2],"10.1 upbm affinity estimate (log intensity, higher = more binding, comparable within an allelic series)"
CCGAGGGC,binding signal,VENTX [1],"7.98 upbm affinity estimate (log intensity, higher = more binding, comparable within an allelic series)"
same,binding signal,VENTX [2],"8.24 upbm affinity estimate (log intensity, higher = more binding, comparable within an allelic series)"
same,binding signal,ALX4 [3],"8.14 upbm affinity estimate (log intensity, higher = more binding, comparable within an allelic series)"
same,binding signal,VENTX [4],"8.11 upbm affinity estimate (log intensity, higher = more binding, comparable within an allelic series)"
same,binding signal,ALX4 [5],"8.07 upbm affinity estimate (log intensity, higher = more binding, comparable within an allelic series)"
same,binding signal,HOXA2 [6],"7.12 upbm affinity estimate (log intensity, higher = more binding, comparable within an allelic series)"
same,binding signal,MSX2 [24],"9.49 upbm affinity estimate (log intensity, higher = more binding, comparable within an allelic series)"
same,binding signal,HOXA2 [8],"10.3 upbm affinity estimate (log intensity, higher = more binding, comparable within an allelic series)"
same,binding signal,MSX2 [25],"9.42 upbm affinity estimate (log intensity, higher = more binding, comparable within an allelic series)"
same,binding signal,MSX2 [26],"9.43 upbm affinity estimate (log intensity, higher = more binding, comparable within an allelic series)"
same,binding signal,HOXA2 [12],"10.3 upbm affinity estimate (log intensity, higher = more binding, comparable within an allelic series)"
same,binding signal,HOXA2 [14],"7.2 upbm affinity estimate (log intensity, higher = more binding, comparable within an allelic series)"
GTATTAAA,binding signal,VENTX [1],"9.94 upbm affinity estimate (log intensity, higher = more binding, comparable within an allelic series)"
same,binding signal,VENTX [2],"10.3 upbm affinity estimate (log intensity, higher = more binding, comparable within an allelic series)"
CAGGGCCC,binding signal,VENTX [1],"8.07 upbm affinity estimate (log intensity, higher = more binding, comparable within an allelic series)"
same,binding signal,VENTX [2],"8.08 upbm affinity estimate (log intensity, higher = more binding, comparable within an allelic series)"
same,binding signal,HOXA7 [23],"8.32 upbm affinity estimate (log intensity, higher = more binding, comparable within an allelic series)"
same,binding signal,VENTX [4],"7.87 upbm affinity estimate (log intensity, higher = more binding, comparable within an allelic series)"
same,binding signal,VAX1 [17],"7.03 upbm affinity estimate (log intensity, higher = more binding, comparable within an allelic series)"
same,binding signal,VAX1 [19],"7.1 upbm affinity estimate (log intensity, higher = more binding, comparable within an allelic series)"
same,binding signal,HOXA7 [27],"8.37 upbm affinity estimate (log intensity, higher = more binding, comparable within an allelic series)"
same,binding signal,VAX1 [20],"6.99 upbm affinity estimate (log intensity, higher = more binding, comparable within an allelic series)"
AGGGGGCG,binding signal,VENTX [1],"8.25 upbm affinity estimate (log intensity, higher = more binding, comparable within an allelic series)"
same,binding signal,VENTX [2],"8.25 upbm affinity estimate (log intensity, higher = more binding, comparable within an allelic series)"
same,binding signal,HOXC10 [28],"10 upbm affinity estimate (log intensity, higher = more binding, comparable within an allelic series)"
same,binding signal,VENTX [4],"8.23 upbm affinity estimate (log intensity, higher = more binding, comparable within an allelic series)"
same,binding signal,HOXB6 [29],"9 upbm affinity estimate (log intensity, higher = more binding, comparable within an allelic series)"
same,binding signal,HOXA2 [6],"7.3 upbm affinity estimate (log intensity, higher = more binding, comparable within an allelic series)"
same,binding signal,PITX2,"8.12 upbm affinity estimate (log intensity, higher = more binding, comparable within an allelic series)"
same,binding signal,HOXA2 [8],"10.2 upbm affinity estimate (log intensity, higher = more binding, comparable within an allelic series)"
same,binding signal,HOXC10 [30],"9.95 upbm affinity estimate (log intensity, higher = more binding, comparable within an allelic series)"
same,binding signal,HOXA2 [12],"10.3 upbm affinity estimate (log intensity, higher = more binding, comparable within an allelic series)"
same,binding signal,HOXA2 [14],"7.28 upbm affinity estimate (log intensity, higher = more binding, comparable within an allelic series)"
same,binding signal,HOXB6 [31],"8.93 upbm affinity estimate (log intensity, higher = more binding, comparable within an allelic series)"
CGGGCGCC,binding signal,VENTX [1],"8.04 upbm affinity estimate (log intensity, higher = more binding, comparable within an allelic series)"
same,binding signal,VENTX [2],"8.22 upbm affinity estimate (log intensity, higher = more binding, comparable within an allelic series)"
same,binding signal,VENTX [4],"8.23 upbm affinity estimate (log intensity, higher = more binding, comparable within an allelic series)"

# Reference: paper PMC11006913
